About 1,100 (52%) of roughly 2,100 compounds were called active. Roughly 27% stayed inconclusive and do not appear here. So high a share suggests a set chosen from earlier hits. The list shows a part of the results. Unmarked numbers belong to inactive results. Calls follow the shape of the dose curve; as a rule, active = well fitted inhibition curve with a large enough effect; inconclusive = small, poorly fitted or top-dose-only effect; inactive = no such curve, though single readings can be large or run the other way.
These molecules were tested against DNA dC->dU-editing enzyme APOBEC-3G (Homo sapiens) (UniProt Q9HC16) (assay: qHTS for inhibitors of Vif-A3G interactions: Cherry picks counterscreen). Settings: HeLa A3G-eYFP + Vif (tagged APOBEC3G with the HIV-1 protein that degrades it), eYFP fluorescence, 24 h.
DNA dC->dU-editing enzyme APOBEC-3G (Homo sapiens), sequence (Q9HC16 whole entry, looked up): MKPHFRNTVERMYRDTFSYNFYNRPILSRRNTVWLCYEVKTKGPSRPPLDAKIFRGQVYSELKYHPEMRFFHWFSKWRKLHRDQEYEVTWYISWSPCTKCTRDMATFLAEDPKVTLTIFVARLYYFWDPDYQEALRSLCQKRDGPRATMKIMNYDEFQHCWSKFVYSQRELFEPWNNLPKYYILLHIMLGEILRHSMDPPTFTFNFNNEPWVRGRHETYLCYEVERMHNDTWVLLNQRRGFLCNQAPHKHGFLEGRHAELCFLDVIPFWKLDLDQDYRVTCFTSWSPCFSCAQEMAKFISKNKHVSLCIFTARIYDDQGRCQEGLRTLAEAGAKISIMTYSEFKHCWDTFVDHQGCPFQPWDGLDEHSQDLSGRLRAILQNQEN
From the text: The recent discovery and characterization of host restriction factors, which provide a potent defense to invading retroviruses, has provided new targets for antiviral drug development. APOBEC3G (A3G) and APOBEC3F (A3F) are potent cytidine deaminases that block HIV-1 replication; HIV-1 expresses the Vif protein, which counteracts A3G and A3F by binding to them and inducing their proteasomal degradation. The Vif-A3G and Vif-A3F interactions provide two potential targets for development of small molecules which can interfere with the ability of Vif to degrade A3G or A3F. […] To identify inhibitors that can interfere with Vif mediated degradation of A3G and A3F, we have developed Hela cell lines that stably express A3G or A3F tagged with eYFP at the C-terminal end (A3G-eYFP or A3F-eYFP, respectively) and Vif. In the absence of an inhibitor, Vif induces degradation of A3G-eYFP and A3F-eYFP, and the cells are not fluorescent. In the presence of an inhibitor, it is expected that Vif will be unable to degrade A3G-eYFP and/or A3F-eYFP, resulting in an increase in yellow fluorescence. In this counterscreen assay, Vif A3G was screened against the cherry picks ordered from the MLSMR. NIH Chemical Genomics Center [NCGC] NIH Molecular Libraries Probe Centers Network [MLPCN] MLPCN Grant: MH093245 Assay Submitter (PI): Vinay Pathak, National Cancer Institute
A3G-Vif cells were harvested from T225 flask and resuspended in phenol free OPTI-MEM medium with 5% FBS. Then 5 uL of 140,000 cells/mL resuspended cells was dispensed into each well of low base Aurora COC 1,536-well plates (black walled, clear bottom) using a Multidrop Combi dispenser. After overnight culture at 37 deg C with 5% CO2, a total of 23 nL of compounds at 5 selected concentrations from the NPC or positive control (2 mM stock of MG132) in DMSO was transferred to each well of the assay plate using a pintool (Kalypsys, San Diego, CA), and the plates were further incubated at 37 deg C with 5% CO2 for 24 hours. After that, the plates were measured on Acumen Explorer (TTP Lab Tech). The fluorescence was detected by 488 nm/Ex and […].
With `COc1cc(C(=O)c2ccc3c(c2)OCO3)cc(OC)c1OC` the Potency was 5.59 µM (active).
With `COc1ccc(-c2nnc(SCC(=O)NCc3ccccc3)nc2-c2ccc(OC)c(OC)c2)cc1OC` the Potency was 2.59 µM (active).
`Cc1ccc2nccc(/C=C/c3ccc(N(C)C)cc3)c2c1` was tested, and the Potency was 11.6 µM (active).
`Cc1cc(/C=C2\SC(=S)N(Cc3ccco3)C2=O)c(C)n1-c1ccccc1` was tested, and the Potency was 23.1 µM (active).
In the case of `CC(=O)Oc1c(-c2ccc(Br)o2)oc2ccccc2c1=O`, the max response was -10.4%.
For `CS(=O)(=O)N(CC(=O)N1CCN(Cc2ccccc2)CC1)c1ccccc1F`, the max response was -9.78%.
With `Nc1c(C(=O)c2ccccc2)sc2nsc(SCCN3CCCC3)c12` the Potency was 14 µM (active).
In the case of `Cn1c(/C=C/c2ccc([N+](=O)[O-])o2)nc2ccccc2c1=O`, the Potency was 14.6 µM (active).
For `CCCN1CCc2c(sc(NC(=O)c3ccc(S(=O)(=O)N(C)c4ccccc4)cc3)c2C(N)=O)C1`, the Potency was 14.6 µM (active).
`Cc1nnc(N2C(=O)c3cccc4c([N+](=O)[O-])ccc(c34)C2=O)s1` was tested, and the Potency was 20.6 µM (active).
With `Cc1cccc2cc3c(N)c(C(=O)N4CCc5ccccc54)sc3nc12` the Potency was 7.31 µM (active).
Molecule `O=C(COC(=O)C12CC3CC(CC(Cl)(C3)C1)C2)N1CCCCC1` has a max response of -19.2%.
For `CCn1cc(/C=C/c2cc[n+](C)cc2)c2ccccc21`, the Potency was 1.77 µM (active).
`O=C(CN1c2ccccc2Sc2ccccc21)NNC(=O)Nc1cccc(Cl)c1` was tested, and the max response was -25.9%.
With `CS(=O)(=O)Nc1ccc(C2=NN(S(C)(=O)=O)C(c3ccc4c(c3)OCO4)C2)cc1` (stereo not given) the Potency was 14 µM (active).
For `Nc1nc(-c2cc(O)ccc2[N+](=O)[O-])cc(-c2ccccc2)c1[N+](=O)[O-]`, the Potency was 14 µM (active).
With `COc1cc(/C=C2/SC(=Nc3ccc(O)cc3)NC2=O)ccc1O` the Potency was 14.6 µM (active).
With `COC(=O)CCS(=O)(=O)c1nc(-c2ccccc2)cc(C(F)(F)F)n1` the Potency was 12.5 µM (active).
`CCOC(=O)c1[nH]c(C)c(C(=O)Nc2ccc(C)cc2C)c1C` was tested, and the Potency was 3.96 µM (active).
With `COc1cccc(Cn2c(-c3nonc3NC(C)=O)nc3ccccc32)c1` the Potency was 11.6 µM (active).
`CCn1c2ccccc2c2cc(NC(=O)CNCc3ccccc3OC)ccc21` was tested, and the Potency was 6.27 µM (active).
In the case of `COC(=O)CCC(=O)NC(=S)Nc1sc(C)c(C)c1C(N)=O`, the Potency was 0.886 µM (active).
In the case of `CC(/C=N/NC(=O)c1cccc(F)c1)=C\c1ccccc1`, the Potency was 9.94 µM (active).
With `Cc1ccc2nc(-c3ccccn3)c(Nc3ccccc3C)n2c1` the max response was 5.76%.
For `Oc1cccc(Nc2nc(O)c(/C=C3\C=Nc4ccccc43)s2)c1`, the Potency was 20.6 µM (active).
Molecule `COc1ccc(-c2cc(-c3nnc(COC(=O)c4ccncc4)o3)c3ccccc3n2)cc1OC` has a max response of -0.16%.
`CN1CCN(c2nc3ccccc3nc2NS(=O)(=O)c2ccc(Br)cc2)CC1` showed a max response of -6.45%.
`CC(C)n1c(O)c(N=Nc2ccc(Cl)nn2)c2ccccc21` was tested, and the Potency was 18.4 µM (active).
For `Cn1cccc1/C=C1\CC(C(C)(C)C)C/C(=C\c2cccn2C)C1=O` (stereo not given), the Potency was 8.2 µM (active).
`Cc1ccc(N=C2NC(=O)/C(=C/c3cccn3C)S2)cc1` was tested, and the Potency was 14 µM (active).
For `COC(=O)C1=C(Nc2ccc(C)cc2)C=C(C)C(C(=O)OC)C1c1cccc(OC)c1` (stereo not given), the Potency was 11.2 µM (active).
With `O=C(O)CCCN1C(=O)/C(=C\C(Cl)=C\c2ccccc2)SC1=S` the Potency was 5.59 µM (active).
`c1ccc(N=NC2=NN(c3ccccc3)CS2)cc1` showed a max response of 20.9%.
With `CCSc1nccc(-c2nn(-c3ccc(C)cc3)ccc2=O)n1` the Potency was 3.53 µM (active).
With `O=[N+]([O-])c1ccc(C2=Nc3cc(Cl)ccc3OC2)cc1` the max response was -16.9%.
With `CN(C)CCOc1ccc2c(c1)C(=O)C(=Cc1ncc([N+](=O)[O-])n1C)C2` the Potency was 8.86 µM (active).
With `O=[N+]([O-])c1ccccc1C=NNC(=S)NN=Cc1ccccc1[N+](=O)[O-]` the Potency was 8.86 µM (active).
With `CCSc1nnc(-c2sc3nnc(-c4ccccc4)c(-c4ccccc4)c3c2N)o1` the Potency was 4.61 µM (active).
`Cc1ccc(CNC(=O)Cn2cc(C(=O)c3ccc(Cl)cc3)c(=O)c3ccc(C)nc32)cc1` gave a max response of -25%.
With `NC(=O)c1cccc(-c2ccnc3c2CC(C(=O)NCc2ccco2)O3)c1` (stereo not given) the Potency was 17.7 µM (active).
`COc1ccc(CN(C(C)=O)c2cccc(C)c2C)cc1` was tested, and the Potency was 17.7 µM (active).
For `COc1cc(OC)cc(C(=O)Nc2ccc(N3CCN(C(=O)c4cccs4)CC3)cc2)c1`, the Potency was 6.27 µM (active).
Molecule `CN1C2=CC=CC=CC2=[N+](C)C12C([N+](=O)[O-])=CC(=[N+]([O-])[O-])C=C2[N+](=O)[O-]` (stereo not given) has a max response of -21%.
`C(=C\c1c[nH]c2ccccc12)/c1nccc2ccccc12` was tested, and the Potency was 10.3 µM (active).
`COc1cc(C2Nc3ccc4ncccc4c3C3=C2C(=O)CCC3)cc(OC)c1O` (stereo not given) was tested, and the Potency was 11.2 µM (active).
In the case of `O=C(Cn1nc2c(cc1=O)CCCC2)NCc1ccc(Cl)cc1`, the Potency was 13 µM (active).
In the case of `CC(=O)Nc1ccc(-c2ccnc3c2CC(C(=O)NCc2ccccc2)O3)cc1` (stereo not given), the Potency was 0.444 µM (active).
In the case of `C=CCOC(=O)C1=C(C)NC(C)=C(C(=O)OCC=C)C1c1cn(-c2ccccc2)nc1-c1ccco1`, the max response was -22.7%.
For `COc1ccc(NC(=O)c2sc3nc4c(cc3c2N)CN(Cc2ccccc2)CC4)c(OC)c1`, the Potency was 18.4 µM (active).
For `O=C(N/N=C/c1sc(=O)n(Cc2ccc(Br)cc2)c1Cl)c1ccco1`, the max response was -16.3%.
`COc1ccccc1NS(=O)(=O)c1cc([N+](=O)[O-])ccc1N/N=C/c1sc(N2CCOCC2)nc1-c1ccccc1` was tested, and the Potency was 0.58 µM (active).
Molecule `Cc1ccc(C(=O)O)cc1Nc1nc2ccccc2n2nnnc12` has a max response of -28%.
`C=CCN1C=CC(=CC=C(C#N)C#N)C=C1` was tested, and the Potency was 12.5 µM (active).
With `CCN(CC)C(=O)CSC(Nc1cccc(F)c1)=C(C#N)C#N` the Potency was 13 µM (active).
`CCCN1CCC(=NNc2ccc(S(=O)(=O)N3CCOCC3)cc2[N+](=O)[O-])CC1` was tested, and the Potency was 14 µM (active).
With `COc1cccc(C(=O)N/N=C/C(Br)=C/c2ccccc2)c1` the Potency was 2.23 µM (active).
With `CCc1nnc(NC(=O)CSc2nnc(-c3ccccc3O)n2-c2ccc(C)cc2C)s1` the Potency was 6.27 µM (active).
For `CCN(CC)c1ccc(/C=N/N=C(N)N)c(O)c1`, the Potency was 5.59 µM (active).
`CN(C)c1ccc(/C=C/c2cc(/C=C/c3ccc(N(C)C)cc3)c3ccccc3n2)cc1` was tested, and the Potency was 3.66 µM (active).
`CCN(CC)c1ccc2cc(-c3nc(-c4cc(OC)c(OC)c(OC)c4)no3)c(=O)oc2c1` was tested, and the Potency was 0.517 µM (active).
For `CN(C)c1ccc(/C=C/c2cnnc3ccccc23)cc1`, the Potency was 20.6 µM (active).
`Cc1ccc(/C=N/NC(=O)c2ccc3ccccc3c2)s1` was tested, and the Potency was 1.58 µM (active).
In the case of `Cc1nnc(NC(=O)c2sc3nc(-c4cccs4)cc(C(F)(F)F)c3c2N)s1`, the Potency was 2.59 µM (active).
For `CCOC(=O)N1CCN(/C=C(\C#N)c2nc3ccccc3s2)CC1`, the Potency was 23.1 µM (active).
`C=CCn1c(SCc2c(C)noc2C)nc2cc(C(=O)O)ccc2c1=O` was tested, and the Potency was 17.7 µM (active).
In the case of `C=C1C(=O)O[C@@H]2[C@H]1[C@@H](OC(=O)/C(C)=C/C)C/C(C)=C\C(=O)/C=C(\C)[C@@H]2O`, the Potency was 15.8 µM (active).
Work on `COc1ccc(-c2nc3c4ccccc4ccn3c2Cc2ccsc2)cc1OC` yielded a max response of -1.53%.
`COc1ccc(C(=O)C(C)[n+]2ccc(C)c3ccccc32)cc1[N+](=O)[O-]` (stereo not given) showed a max response of 3.16%.
`Cc1ccc(-n2c(=O)c3ccc(C(=O)NCc4ccccc4Cl)cc3n(CC(=O)Nc3cccc(Cl)c3)c2=O)cc1` gave a max response of -24%.
In the case of `Cc1cc(/C=N/NC(=O)c2cc3ccccc3o2)c(C)n1C`, the max response was -4.16%.
`O=C(NCc1ccccc1Cl)c1cccc2c1C(=O)c1ccc(-c3ccc(OC(F)(F)F)cc3)cc1S2(=O)=O` was tested, and the Potency was 18.4 µM (active).
In the case of `COc1ccc(Cn2c(=O)cc(N)n(-c3ccccc3C)c2=O)cc1`, the Potency was 11.2 µM (active).
With `Cc1ccnc(NC(=O)Nc2ccc3c(c2)N(C)C(=O)CS3)c1` the Potency was 2.59 µM (active).
In the case of `COC(=O)COc1cccc2c(=O)n(CC(=O)NCc3ccccc3)ccc12`, the Potency was 6.27 µM (active).
In the case of `Nc1cccc(CCc2nc3cc4ccccc4cc3[nH]2)c1`, the Potency was 4.98 µM (active).
With `Cc1ccc(/C=N/NC(=O)C2COc3ccccc3O2)s1` (stereo not given) the Potency was 7.9 µM (active).
With `CC[n+]1c(C=C2C=C(C)OC(C)=C2)sc2ccccc21` the Potency was 4.11 µM (active).
Work on `Cc1ccc(NC(=O)CSc2n[nH]c(-c3ccccn3)n2)cc1` yielded a max response of -4.16%.
`CCOC1=C2CN(S(=O)(=O)c3ccc(C)cc3)[C@H](c3cccc4ccccc34)C[C@H]2C(C#N)(C#N)C(C#N)(C#N)C1` gave a max response of -20.1%.
Molecule `CCOC(=O)CN1C(=O)S/C(=C/c2ccc(N3CCCCC3)o2)C1=O` has a max response of 55%.
With `CCc1ccc(N=Nc2ccc(O)c3[nH]cnc23)cc1` the Potency was 7.31 µM (active).
`C/C(=N\NC(=O)C(C)n1nc(C)c([N+](=O)[O-])c1C)c1ccccc1O` (stereo not given) showed a max response of 3.13%.
Molecule `CCCCn1c(N)c(N(Cc2ccccc2OC)C(=O)c2ccc([N+](=O)[O-])s2)c(=O)[nH]c1=O` has a max response of -2.93%.
`O=C1COc2ccc(C(=O)CSc3nc4ccccc4c(=O)n3-c3ccc(Cl)c(Cl)c3)cc2N1` was tested, and the Potency was 18.4 µM (active).
In the case of `CCCN1CCc2c(sc(NC(=S)NC(=O)c3ccccc3)c2C#N)C1`, the Potency was 14.6 µM (active).
For `O=C1c2ccccc2C(=O)c2c(/C=C/N3CCCCC3)ccnc21`, the Potency was 23.1 µM (active).
`CCOc1cc(-c2nnc(SCC(=O)NCc3ccccc3)nc2-c2ccc(OC)c(OCC)c2)ccc1OC` was tested, and the Potency was 2.31 µM (active).
`O=C(Nc1nc2ccccc2s1)c1ccc([N+](=O)[O-])o1` gave a max response of -24.2%.
`CCCSc1nnc(N2C(=O)C(O)=C(C(=O)c3ccco3)C2c2ccccc2F)s1` (stereo not given) gave a max response of -7.3%.
Work on `CCOC(=O)c1cc2n(c1N)-c1ccccc1C2=O` yielded a max response of -28.5%.

Source: PubChem BioAssay AID651813 (National Center for Advancing Translational Sciences (NCATS), 2012)
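Also: hits raise yellow fluorescence by blocking Vif-driven A3G-eYFP degradation; nearly all actives have a fitted effect of over 70% in size.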
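For max response in this document: max response given as percent of control signal.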
Potency is read from the fitted curve at half-maximal effect.
